PubChem BioAssay (Tox21)
Records with an inconclusive call do not appear. Calls of active or inactive are those of the source. Calls come from the whole dose curve; as a rule, active = well fitted curve in the direction sought with a large enough effect in the repeat runs; inconclusive = weak or mixed curves; inactive = no such curve, though single readings can be large; an effect the other way counts as inactive or inconclusive.

Experiments:
[1] = qHTS RealTime-Glo MT Cell Viability Assay in HepG2 cells - 40 hour (AID 1224870); note: nearly all actives have a fitted effect of over 50% in size
Outline: (§1)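 HepG2 cells mixed with RealTime-Glo MT reagents (NanoLuc plus cell-permeant prosubstrate) were seeded at 600 cells/well, incubated 5 h at 37 C/5% CO2, then pinned with compounds in DMSO; nonlytic luminescence tracked viability during 40 h treatment.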

[2] = A CellTox Green Cytotoxicity Assay to monitor cytotoxicity in HEK293 cells - 40 hour (AID 1224871); note: nearly all actives have a fitted effect of over 45% in size
Outline: (§2)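 Homogeneous no-lysis format: HEK293 cell suspension mixed with CellTox Green reagent, seeded, incubated 5 h at 37 C/5% CO2, then dosed by pintool with compound in DMSO.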

[3] = qHTS RealTime-Glo MT Cell Viability Assay in HEK293 cells - 16 hour (AID 1224872); note: top concentration of the series differs between compounds; nearly all actives have a fitted effect of over 50% in size
Outline: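 Cells + reagent dispensed (600 cells/well, HEK293) → 5 h at 37 C/5% CO2 → 23 nL compound in DMSO pinned → 40 h at 37 C → luminescence read at 0, 8, 16, 24, 32, 40 h.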

[4] = qHTS RealTime-Glo MT Cell Viability Assay in HepG2 cells - 8 hour (AID 1224873); note: nearly all actives have a fitted effect of over 55% in size
Outline: as §1

[5] = qHTS RealTime-Glo MT Cell Viability Assay in HEK293 cells - 40 hour (AID 1224874); conditions: RealTime-Glo luminescence; max response: hits give low values; note: nearly all actives have a fitted effect of over 50% in size
Outline: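 Measured as luminescence from the same continuously cultured HEK293 wells at successive time points (0, 8, 16, 24, 32, 40 h) after compound addition. Reagent present from seeding; dosing at 5 h; incubation 37 C.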

[6] = A CellTox Green Cytotoxicity Assay to monitor cytotoxicity in HEK293 cells - 24 hour (AID 1224875); note: series mostly up to about 77 µM; nearly all actives have a fitted effect of over 45% in size
Outline: as §2

[7] = qHTS RealTime-Glo MT Cell Viability Assay in HepG2 cells - 32 hour (AID 1224877); note: nearly all actives have a fitted effect of over 55% in size
Outline: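 Real-time, nonlytic viability: 600 HepG2 cells/well mixed with NanoLuc enzyme plus prosubstrate; 5 h settle, compound (DMSO) added by pintool; luminescence monitored over 40 h at 37 C.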

[8] = A CellTox Green Cytotoxicity Assay to monitor cytotoxicity in HepG2 cells - 16 hour (AID 1224876); note: nearly all actives have a fitted effect of over 45% in size
Outline: (§3)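 Fluorescent DNA-binding dye, 600 HepG2 cells/well, 5 h preincubation then compound in DMSO; same plates read at 0–40 h, 37 C.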

[9] = A CellTox Green Cytotoxicity Assay to monitor cytotoxicity in HepG2 cells - 40 hour (AID 1224879); note: nearly all actives have a fitted effect of over 40% in size
Outline: as §3

[10] = A CellTox Green Cytotoxicity Assay to monitor cytotoxicity in HepG2 cells - 24 hour (AID 1224878); note: nearly all actives have a fitted effect of over 45% in size
Outline: as §3
% is set by controls: 0 for no effect and ±100 for the full control effect.

CC(=C(CCOC(=O)C(C)C)SSC(CCOC(=O)C(C)C)=C(C)N(C=O)Cc1cnc(C)nc1N)N(C=O)Cc1cnc(C)nc1N
inactive: outcome [1] | Potency [2] | Potency [3] | outcome [4] | max response [5] 3.74% | outcome [6] | outcome [7]

O=C(CS(=O)Cc1ccco1)NC/C=C\COc1cc(CN2CCCCC2)ccn1 (configuration not stated)
inactive: outcome [1] | Potency [2] | Potency [3] | outcome [4] | max response [5] -0.682% | outcome [6] | outcome [8] | outcome [7] | Potency [9]

CC1(C)S[C@@H]2[C@H](N=CN3CCCCCC3)C(=O)N2[C@H]1C(=O)O
inactive: outcome [1] | Potency [2] | Potency [3] | outcome [4] | max response [5] 6.57% | outcome [6] | outcome [8] | outcome [7] | Potency [9]

CCOC(=O)[C@H](CCc1ccccc1)N[C@@H](C)C(=O)N1C(=O)N(C)C[C@H]1C(=O)O
inactive: outcome [1] | Potency [2] | Potency [3] | outcome [4] | max response [5] 1.75% | outcome [6] | outcome [7] | outcome [10] | Potency [9]

C=C(C)C(=O)OCCN(CC)CC
inactive: outcome [1] | Potency [2] | Potency [3] | outcome [4] | max response [5] 2.31% | outcome [6] | outcome [7] | outcome [10] | Potency [9]

COC(=O)CCCCCCCC(=O)OC
inactive: outcome [1] | Potency [2] | Potency [3] | outcome [4] | max response [5] 11.9% | outcome [6] | outcome [7] | outcome [10] | Potency [9]

CC(CN)CC(C)(C)CCN (configuration not stated)
inactive: outcome [1] | Potency [2] | Potency [3] | outcome [4] | max response [5] 6.3% | outcome [6] | outcome [8] | outcome [7] | Potency [9]

CCCC/C=C\CCCCCCCCCC=O
inactive: outcome [1] | Potency [2] | Potency [3] | outcome [4] | max response [5] -10.9% | outcome [6] | outcome [7] | outcome [10] | Potency [9]

CC(=O)NCc1c(I)c(NC(C)=O)c(I)c(C(=O)O)c1I
inactive: outcome [1] | Potency [2] | Potency [3] | outcome [4] | max response [5] 3.65% | outcome [6] | outcome [7]

C[C@H](N)[C@H](O)c1cccc(O)c1
inactive: outcome [1] | Potency [2] | Potency [3] | outcome [4] | max response [5] -0.629% | outcome [6] | outcome [8] | outcome [7] | Potency [9]

CNS(=O)(=O)CCc1ccc2[nH]cc(C3CCN(C)CC3)c2c1
inactive: outcome [1] | Potency [2] | Potency [3] | outcome [4] | max response [5] -4.37% | outcome [6] | outcome [7] | Potency [9]

C=C(C)C(=O)OCC(C)(C)COC(=O)C(=C)C
inactive: outcome [1] | Potency [2] | Potency [3] | outcome [4] | max response [5] 2.01% | outcome [6] | outcome [7] | Potency [9]

O=C(O)Cc1cn(-c2ccccc2)nc1-c1ccc(Cl)cc1
inactive: outcome [1] | Potency [2] | Potency [3] | outcome [4] | max response [5] -3.35% | outcome [6] | outcome [8] | outcome [7] | Potency [9]

CC(=O)N[C@@H](CCC(=O)O)C(=O)O
inactive: outcome [1] | Potency [2] | Potency [3] | outcome [4] | max response [5] 1.63% | outcome [6] | outcome [7] | Potency [9]

CC(=O)/C=C/C1C(C)=CCC(C)C1(C)C (configuration not stated)
inactive: outcome [1] | Potency [2] | Potency [3] | outcome [4] | max response [5] 1.21% | outcome [6] | outcome [8] | outcome [7] | Potency [9]

O=C1CC(c2ccc(Cl)cc2)CC(=O)N1
inactive: outcome [1] | Potency [2] | Potency [3] | outcome [4] | max response [5] -1.95% | outcome [6] | outcome [8] | outcome [7] | Potency [9]

CC(C)OC(=O)CCCCC(=O)OC(C)C
inactive: outcome [1] | Potency [2] | Potency [3] | outcome [4] | max response [5] 13.3% | outcome [6] | outcome [7] | Potency [9]

CCCCC(CC)COCCO (configuration not stated)
inactive: outcome [1] | Potency [2] | Potency [3] | outcome [4] | max response [5] -0.338% | outcome [6] | outcome [8] | outcome [7] | Potency [9]

CC(N)C(=O)OC(C)(C)Cc1ccc(Cl)cc1 (configuration not stated)
inactive: outcome [1] | Potency [2] | Potency [3] | outcome [4] | max response [5] -11.9% | outcome [6] | outcome [8] | outcome [7] | Potency [9]

NCCN1CCOCC1
inactive: outcome [1] | Potency [2] | Potency [3] | outcome [4] | max response [5] 1.04% | outcome [6] | outcome [7] | outcome [10] | Potency [9]

O=C(CCN1CCN(CCO)CC1)N1c2ccccc2Sc2ccc(C(F)(F)F)cc21
inactive: outcome [1] | Potency [2] | Potency [3] | outcome [4] | max response [5] -11.6% | outcome [6] | outcome [8] | outcome [7] | Potency [9]

CN(CCOc1ccc(NS(C)(=O)=O)cc1)CCc1ccc(NS(C)(=O)=O)cc1
inactive: outcome [1] | Potency [2] | Potency [3] | outcome [4] | max response [5] -0.0536% | outcome [6] | outcome [7] | outcome [10] | Potency [9]

CNC(=O)[C@H]1O[C@@H](n2cnc3c(NCc4cc(Cl)ccc4OCc4cc(C)no4)ncnc32)[C@H](O)[C@@H]1N
inactive: outcome [1] | Potency [2] | Potency [3] | outcome [4] | max response [5] 0.414% | outcome [6] | outcome [8] | outcome [7] | Potency [9]

CCCCOC(=O)c1ccccc1
inactive: outcome [1] | Potency [2] | outcome [4] | max response [5] 4.16% | outcome [6] | outcome [8] | outcome [7] | outcome [10] | Potency [9]

OCCCCC(O)CO (configuration not stated)
inactive: outcome [1] | Potency [2] | outcome [4] | max response [5] 5.78% | outcome [6] | outcome [8] | outcome [7] | outcome [10] | Potency [9]

O=C1c2ccccc2C(=O)c2cc(S(=O)(=O)O)ccc21
inactive: outcome [1] | Potency [2] | outcome [4] | outcome [6] | outcome [8] | outcome [7] | outcome [10] | Potency [9]

CC(C)(C)OC(=O)c1ccc(O)cc1
inactive: outcome [1] | Potency [2] | outcome [4] | max response [5] -26.7% | outcome [6] | outcome [8] | outcome [7]

COc1ccc2c(c1OC)C(=O)O[C@@H]2[C@H]1c2c(cc3c(c2OC)OCO3)CCN1C
inactive: outcome [1] | Potency [2] | Potency [3] | outcome [4] | outcome [6] | outcome [8] | outcome [7] | outcome [10]

CC(=O)OC(C)OC(=O)C(C)c1ccc(-c2ccccc2)c(F)c1 (configuration not stated)
inactive: outcome [1] | Potency [2] | outcome [4] | max response [5] 3.38% | outcome [6] | outcome [7] | Potency [9]

O=Cc1ccc(Cl)c(Cl)c1
inactive: outcome [1] | Potency [2] | outcome [4] | outcome [6] | outcome [8] | outcome [7] | outcome [10] | Potency [9]

O=P(O)(O)OP(=O)(O)O
inactive: outcome [1] | Potency [2] | outcome [4] | max response [5] 2.82% | outcome [6] | outcome [7] | Potency [9]
